Results from PubChem BioAssay (EPA / NIEHS).
Values joined by “and” are separate entries in the source; they are usually repeats but may differ in a detail not shown here. Identical values can stand only once. Results filed as inconclusive are left out. More than one record can exist for a structure, and the calls need not agree. Active and inactive are the calls of the source. How the source made its calls, unless noted: active means hit-call score of the fitted dose curve at least 0.9, where 1 is the maximum; inconclusive means response in the unintended direction; inactive means score below 0.9.

Experiments:
[1] = target: Estrogen receptor (Homo sapiens) (UniProt P03372); assay: OT_ERa_GFPERaERE_0480: Odyssey Thera (OT) 8-hour HeLa Transcription Induction Assay for Estrogen Receptor (AID 2283381; active means hit-call score of the fitted dose curve at least 0.9, where 1 is the maximum; inactive means score below 0.9)
Summary of the method: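 Human cervical HeLa cells were treated for 8 hours, after which ERE-driven GFP induction was measured by fluorescence microscopy; increases over DMSO baseline defined activity.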

[2] = target: Estrogen receptor (Homo sapiens) (UniProt P03372); assay: OT_ERa_GFPERaERE_0120: Odyssey Thera (OT) 2-hour HeLa Transcription Induction Assay for Estrogen Receptor (AID 2283382)
Summary of the method: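 Cells (human cervical HeLa) receive compound, incubate 2 hours, then are imaged for fluorescent reporter induction. Images are quantified by high content analysis, and activity is fitted as gain of signal against DMSO.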

[3] = target: Bile acid receptor (Homo sapiens) (UniProt Q96RI1); assay: OT_FXR_FXRSRC1_0480: Odyssey Thera (OT) 8-hour HEK293T Protein-Complementation Assay for Farnesoid X receptor/SRC-1 Co-activator (AID 2283383)
Summary of the method: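 PCA, HEK293T, 8 h compound exposure; FXR–SRC-1 binding reconstitutes split reporter; fluorescence intensity; positive-direction fit vs DMSO.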

[4] = target: Retinoic acid receptor RXR-alpha (Homo sapiens) (UniProt P19793); assay: OT_NURR1_NURR1RXRa_0480: Odyssey Thera (OT) 8-hour HEK293T Protein Complementation Assay for Nurr1/retinoid X receptor (RXR) (AID 2283385)
Summary of the method: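 Interaction of bait and prey reconstitutes a functional reporter, whose fluorescence was measured in HEK293T cells dosed with compound for 8 hours. Signal gain relative to DMSO defined the single endpoint.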

[5] = target: Retinoic acid receptor RXR-alpha (Homo sapiens) (UniProt P19793); assay: OT_NURR1_NURR1RXRa_1440: Odyssey Thera (OT) 24-hour HEK293T Protein Complementation Assay for Nurr1/retinoid X receptor (RXR) (AID 2283386)
Summary of the method: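 Steps: fragment-tagged Nurr1 and RXRα expressed in HEK293T; compounds added; after 24 h, complemented reporter quantified by fluorescence intensity; signal increase over DMSO fitted as the single endpoint.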

[6] = target: Peroxisome proliferator-activated receptor gamma (Homo sapiens) (UniProt P37231); assay: OT_PPARg_PPARgSRC1_1440: Odyssey Thera (OT) 24-hour Protein-Complementation Assay for Peroxisome Proliferator-activated Receptor Gamma/ SRC-1 Co-activator (AID 2283388)
Summary of the method: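 HEK293T transiently transfected with PPARg/SRC-1 split-Venus YFP fusions 48 h before dosing, then treated 24 h at 37C. Fixed cells imaged; nuclear/cytoplasmic 488 nm fluorescence ratio, gain of signal versus DMSO.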

[7] = CEETOX_H295R_11DCORT: CeeTox H295R High-throughput Steroidogenesis Assay for 11-Deoxycortisol (11DCORT) (AID 2283432; active means hit-call score of the fitted dose curve at least 0.9, where 1 is the maximum; inactive means score below 0.9;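 further: 11-deoxycortisol secreted into the medium measured by LC-MS/MS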); conditions: actives raise or lower the signal
Summary of the method: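 H295R cells prestimulated 48 h with 10 uM forskolin, then exposed 48 h to chemical in 0.1% DMSO. 11-Deoxycortisol in medium quantified by HPLC-MS/MS after MTBE extraction; bidirectional fit versus DMSO. MTT viability read in same wells.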

[8] = CEETOX_H295R_OHPREG: CeeTox H295R High-throughput Steroidogenesis Assay for OH-Pregnenolone (OHPREG) (AID 2283434; active means hit-call score of the fitted dose curve at least 0.9, where 1 is the maximum; inactive means score below 0.9); conditions: actives raise or lower the signal
Summary of the method: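 H295R, 10 uM forskolin pre-stim 48 h; test chemical 48 h, 0.1% DMSO final. MTBE extraction, reverse-phase C18 HPLC-ESI+ MS/MS of medium. Gain/loss vs DMSO; viability by MTT in same wells.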

[9] = CEETOX_H295R_OHPROG: CeeTox H295R High-throughput Steroidogenesis Assay for OH-Progesterone (OHPROG) (AID 2283435; active means hit-call score of the fitted dose curve at least 0.9, where 1 is the maximum; inactive means score below 0.9;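 further: human adrenal H295R cells primed 48 h with 10 µM forskolin; 17alpha-hydroxyprogesterone secreted into medium measured by HPLC-MS/MS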); conditions: actives raise or lower the signal
Summary of the method: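 Steps: seed H295R cells and adhere overnight; stimulate with 10 uM forskolin for 48 h; replace with chemical-containing medium (0.1% DMSO) for 48 h; extract medium with MTBE; quantify 17alpha-hydroxyprogesterone by reverse-phase C18 HPLC-MS/MS against a 7-point curve.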

[10] = CEETOX_H295R_CORTIC: CeeTox H295R High-throughput Steroidogenesis Assay for Corticosterone (CORTIC) (AID 2283437; active means hit-call score of the fitted dose curve at least 0.9, where 1 is the maximum; inactive means score below 0.9;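 further: corticosterone secreted into medium quantified by mass spectrometry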); conditions: actives raise or lower the signal
Summary of the method: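 48 h forskolin (10 uM) prestim, then 48 h chemical exposure, final DMSO 0.1%. Readout: corticosterone in medium by LC-MS/MS after MTBE extraction. Gain/loss fit vs DMSO; MTT viability in same wells.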

[11] = CEETOX_H295R_CORTISOL: CeeTox H295R High-throughput Steroidogenesis Assay for Cortisol (AID 2283438; active means hit-call score of the fitted dose curve at least 0.9, where 1 is the maximum; inactive means score below 0.9); conditions: actives raise or lower the signal
Summary of the method: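 Cortisol synthesis by H295R cells is measured 48 h after chemical dosing, following a 48 h stimulation with 10 uM forskolin. Hormone is extracted and quantified by HPLC-MS/MS, and activity is fitted bidirectionally against the DMSO control.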

[12] = CEETOX_H295R_DOC: CeeTox H295R High-throughput Steroidogenesis Assay for DOC (AID 2283439; active means hit-call score of the fitted dose curve at least 0.9, where 1 is the maximum; inactive means score below 0.9); conditions: actives raise or lower the signal
Summary of the method: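 Steps: seed H295R, adhere overnight; 10 uM forskolin 48 h; replace with chemical medium (0.1% DMSO) 48 h; collect medium, MTBE extraction, HPLC-MS/MS for DOC. Viability then checked by MTT; cytotoxic chemicals diluted until viability ≥70%.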

[13] = CEETOX_H295R_ESTRADIOL: CeeTox H295R High-throughput Steroidogenesis Assay for Estradiol (AID 2283440; active means hit-call score of the fitted dose curve at least 0.9, where 1 is the maximum; inactive means score below 0.9;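 further: estradiol secreted into medium quantified by LC-MS/MS after dansyl derivatisation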); conditions: actives raise or lower the signal
Summary of the method: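 H295R cells pre-stimulated 48 h with 10 uM forskolin, then exposed 48 h to chemical in 0.1% DMSO. Medium estradiol quantified by MTBE extraction, dansyl derivatisation and HPLC-MS/MS; bidirectional fit versus DMSO; MTT viability required >/=70%.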

[14] = CEETOX_H295R_PROG: CeeTox H295R High-throughput Steroidogenesis Assay for Progesterone (PROG) (AID 2283442; active means hit-call score of the fitted dose curve at least 0.9, where 1 is the maximum; inactive means score below 0.9;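 further: human H295R adrenal cells primed with 10 µM forskolin before dosing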); conditions: actives raise or lower the signal
Summary of the method: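 H295R adrenal cells prestimulated 48 h with 10 uM forskolin, then exposed 48 h to test chemical in 0.1% DMSO. Progesterone in medium quantified by HPLC-MS/MS after MTBE extraction; viability checked by MTT in same wells.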

[15] = read-out: Tumor necrosis factor receptor superfamily member 6 (Homo sapiens) (UniProt P25445); assay: LTEA_HepaRG_FAS: Life Technologies and Expression Analysis (LTEA) Assay for Fas cell surface death receptor (FAS) using HepaRG (AID 2283447; active means hit-call score of the fitted dose curve at least 0.9, where 1 is the maximum; inactive means score below 0.9); conditions: mRNA level, 48 h; actives raise or lower the signal
Summary of the method: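 Differentiated HepaRG cells in serum-free induction medium were exposed 48 h to 8 half-log concentrations up to 100 uM in 0.5% DMSO, in duplicate. FAS mRNA was measured by qRT-PCR normalised to ACTB, GAPDH and POLR2A; bidirectional fit versus DMSO.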

[16] = read-out: Fatty acid synthase (Homo sapiens) (UniProt P49327); assay: LTEA_HepaRG_FASN: Life Technologies and Expression Analysis (LTEA) Assay for Fatty Acid Synthase (FASN) using HepaRG (AID 2283448; active means hit-call score of the fitted dose curve at least 0.9, where 1 is the maximum; inactive means score below 0.9;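 on AC50: differentiated human HepaRG liver cells in serum-free induction medium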); conditions: mRNA level, 48 h; actives raise or lower the signal
Summary of the method: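 Cells were plated, cultured 48 h, switched to serum-free induction medium, then dosed in duplicate (max 100 uM, half-log dilutions, 0.5% DMSO) for 48 h. RNA was then isolated and FASN quantified by qRT-PCR.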

[17] = read-out: Cyclin D2 (CCND2), CCND2 (gene 894); assay: LTEA_HepaRG_CCND2: Life Technologies and Expression Analysis (LTEA) Assay for Cyclin D2 (CCND2) using HepaRG (AID 2283449; active means hit-call score of the fitted dose curve at least 0.9, where 1 is the maximum; inactive means score below 0.9;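 further: CCND2 transcript measured by TaqMan qRT-PCR and normalised to three housekeeping genes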); conditions: mRNA level, 48 h; actives raise or lower the signal
Summary of the method: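 HepaRG, 48 h dosing, 8-pt half-log curve from 100 uM, 0.5% DMSO; duplicate wells. Readout: CCND2 transcript by microfluidic qRT-PCR, housekeeping-normalised; bidirectional fit vs DMSO baseline.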

[18] = target: Peroxisome proliferator-activated receptor gamma (Homo sapiens) (UniProt P37231); assay: OT_PPARg_PPARgSRC1_0480: Odyssey Thera (OT) 8-hour Protein-Complementation Assay for Peroxisome Proliferator-activated Receptor Gamma / SRC-1 Co-activator (AID 2283387)
Summary of the method: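 HEK293T transiently transfected with PPARg and SRC-1 fused to Venus YFP fragments, compounds 8 h at 37C. Fixed, Draq5-stained cells imaged; nuclear/cytoplasmic 488 nm fluorescence ratio over at least 350 cells per image; gain fitted versus DMSO.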

[19] = CEETOX_H295R_ESTRONE: CeeTox H295R High-throughput Steroidogenesis Assay for Estrone (AID 2283441; active means hit-call score of the fitted dose curve at least 0.9, where 1 is the maximum; inactive means score below 0.9;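 further: human adrenal H295R cells prestimulated with forskolin for two days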); conditions: actives raise or lower the signal
Summary of the method: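 Estrone secreted into medium quantified by LC-MS/MS after dansyl chloride derivatization, following 48 h chemical exposure (0.1% DMSO final) of forskolin-prestimulated (10 uM, 48 h) H295R cells; gain or loss fitted against DMSO; MTT viability in same wells.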

Measured: AC50

Retinoic acid receptor RXR-alpha (Homo sapiens), sequence (P19793 whole entry, looked up, the tested form may be a part): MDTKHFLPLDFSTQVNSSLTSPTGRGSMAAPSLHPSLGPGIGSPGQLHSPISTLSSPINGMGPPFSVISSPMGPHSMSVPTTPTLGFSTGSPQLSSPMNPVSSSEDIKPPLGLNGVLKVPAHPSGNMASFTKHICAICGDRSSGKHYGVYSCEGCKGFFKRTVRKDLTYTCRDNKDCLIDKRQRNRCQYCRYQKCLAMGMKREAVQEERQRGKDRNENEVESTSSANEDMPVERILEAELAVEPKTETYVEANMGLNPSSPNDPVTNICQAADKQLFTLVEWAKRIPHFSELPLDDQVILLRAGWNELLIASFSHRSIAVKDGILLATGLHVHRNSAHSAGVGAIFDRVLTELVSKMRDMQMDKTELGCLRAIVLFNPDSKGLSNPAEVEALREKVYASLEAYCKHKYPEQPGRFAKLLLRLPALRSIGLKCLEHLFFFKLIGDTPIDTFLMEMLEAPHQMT
Estrogen receptor (Homo sapiens), sequence (P03372 whole entry, looked up): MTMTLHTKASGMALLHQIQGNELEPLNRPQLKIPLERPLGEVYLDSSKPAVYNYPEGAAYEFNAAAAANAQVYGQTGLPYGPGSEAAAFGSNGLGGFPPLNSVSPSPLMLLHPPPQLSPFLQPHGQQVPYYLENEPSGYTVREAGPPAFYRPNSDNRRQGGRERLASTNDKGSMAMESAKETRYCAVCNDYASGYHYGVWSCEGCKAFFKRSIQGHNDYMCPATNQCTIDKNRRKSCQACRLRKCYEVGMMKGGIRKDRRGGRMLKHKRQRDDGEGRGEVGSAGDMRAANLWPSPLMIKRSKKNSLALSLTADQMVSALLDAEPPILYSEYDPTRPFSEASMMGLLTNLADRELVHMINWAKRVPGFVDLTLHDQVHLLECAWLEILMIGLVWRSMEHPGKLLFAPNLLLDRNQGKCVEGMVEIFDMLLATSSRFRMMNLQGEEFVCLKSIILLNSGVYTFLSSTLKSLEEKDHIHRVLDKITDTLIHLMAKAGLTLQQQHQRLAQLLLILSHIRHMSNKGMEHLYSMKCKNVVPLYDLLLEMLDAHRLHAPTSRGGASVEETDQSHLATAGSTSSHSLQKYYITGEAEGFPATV
Peroxisome proliferator-activated receptor gamma (Homo sapiens), sequence (P37231 whole entry, looked up, the tested form may be a part): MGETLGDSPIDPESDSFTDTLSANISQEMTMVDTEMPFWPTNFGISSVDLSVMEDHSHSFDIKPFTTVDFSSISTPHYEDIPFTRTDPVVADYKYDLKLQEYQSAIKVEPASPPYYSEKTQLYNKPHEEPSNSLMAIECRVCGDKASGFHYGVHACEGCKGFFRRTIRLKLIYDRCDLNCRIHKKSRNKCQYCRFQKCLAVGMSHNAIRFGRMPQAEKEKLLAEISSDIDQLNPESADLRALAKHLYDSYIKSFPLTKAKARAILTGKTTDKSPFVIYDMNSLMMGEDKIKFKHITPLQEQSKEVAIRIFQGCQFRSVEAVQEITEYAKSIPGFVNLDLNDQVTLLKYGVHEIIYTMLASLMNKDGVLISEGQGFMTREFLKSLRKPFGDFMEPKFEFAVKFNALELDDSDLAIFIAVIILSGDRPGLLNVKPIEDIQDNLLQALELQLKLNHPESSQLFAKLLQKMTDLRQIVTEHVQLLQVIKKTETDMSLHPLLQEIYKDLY
Bile acid receptor (Homo sapiens), sequence (Q96RI1 whole entry, looked up): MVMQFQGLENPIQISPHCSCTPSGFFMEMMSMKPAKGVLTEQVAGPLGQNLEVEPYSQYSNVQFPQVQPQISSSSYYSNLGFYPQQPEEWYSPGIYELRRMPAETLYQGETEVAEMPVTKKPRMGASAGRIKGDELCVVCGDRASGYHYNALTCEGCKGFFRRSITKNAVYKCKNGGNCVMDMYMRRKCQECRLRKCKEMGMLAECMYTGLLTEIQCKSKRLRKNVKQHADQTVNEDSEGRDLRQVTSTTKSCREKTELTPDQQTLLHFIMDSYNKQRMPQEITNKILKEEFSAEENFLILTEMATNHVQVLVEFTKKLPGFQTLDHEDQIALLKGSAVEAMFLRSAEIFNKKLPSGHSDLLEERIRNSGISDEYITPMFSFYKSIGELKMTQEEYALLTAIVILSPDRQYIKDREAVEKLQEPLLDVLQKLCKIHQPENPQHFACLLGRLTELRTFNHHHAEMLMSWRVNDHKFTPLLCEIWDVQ
Fatty acid synthase (Homo sapiens), sequence (P49327 whole entry, looked up): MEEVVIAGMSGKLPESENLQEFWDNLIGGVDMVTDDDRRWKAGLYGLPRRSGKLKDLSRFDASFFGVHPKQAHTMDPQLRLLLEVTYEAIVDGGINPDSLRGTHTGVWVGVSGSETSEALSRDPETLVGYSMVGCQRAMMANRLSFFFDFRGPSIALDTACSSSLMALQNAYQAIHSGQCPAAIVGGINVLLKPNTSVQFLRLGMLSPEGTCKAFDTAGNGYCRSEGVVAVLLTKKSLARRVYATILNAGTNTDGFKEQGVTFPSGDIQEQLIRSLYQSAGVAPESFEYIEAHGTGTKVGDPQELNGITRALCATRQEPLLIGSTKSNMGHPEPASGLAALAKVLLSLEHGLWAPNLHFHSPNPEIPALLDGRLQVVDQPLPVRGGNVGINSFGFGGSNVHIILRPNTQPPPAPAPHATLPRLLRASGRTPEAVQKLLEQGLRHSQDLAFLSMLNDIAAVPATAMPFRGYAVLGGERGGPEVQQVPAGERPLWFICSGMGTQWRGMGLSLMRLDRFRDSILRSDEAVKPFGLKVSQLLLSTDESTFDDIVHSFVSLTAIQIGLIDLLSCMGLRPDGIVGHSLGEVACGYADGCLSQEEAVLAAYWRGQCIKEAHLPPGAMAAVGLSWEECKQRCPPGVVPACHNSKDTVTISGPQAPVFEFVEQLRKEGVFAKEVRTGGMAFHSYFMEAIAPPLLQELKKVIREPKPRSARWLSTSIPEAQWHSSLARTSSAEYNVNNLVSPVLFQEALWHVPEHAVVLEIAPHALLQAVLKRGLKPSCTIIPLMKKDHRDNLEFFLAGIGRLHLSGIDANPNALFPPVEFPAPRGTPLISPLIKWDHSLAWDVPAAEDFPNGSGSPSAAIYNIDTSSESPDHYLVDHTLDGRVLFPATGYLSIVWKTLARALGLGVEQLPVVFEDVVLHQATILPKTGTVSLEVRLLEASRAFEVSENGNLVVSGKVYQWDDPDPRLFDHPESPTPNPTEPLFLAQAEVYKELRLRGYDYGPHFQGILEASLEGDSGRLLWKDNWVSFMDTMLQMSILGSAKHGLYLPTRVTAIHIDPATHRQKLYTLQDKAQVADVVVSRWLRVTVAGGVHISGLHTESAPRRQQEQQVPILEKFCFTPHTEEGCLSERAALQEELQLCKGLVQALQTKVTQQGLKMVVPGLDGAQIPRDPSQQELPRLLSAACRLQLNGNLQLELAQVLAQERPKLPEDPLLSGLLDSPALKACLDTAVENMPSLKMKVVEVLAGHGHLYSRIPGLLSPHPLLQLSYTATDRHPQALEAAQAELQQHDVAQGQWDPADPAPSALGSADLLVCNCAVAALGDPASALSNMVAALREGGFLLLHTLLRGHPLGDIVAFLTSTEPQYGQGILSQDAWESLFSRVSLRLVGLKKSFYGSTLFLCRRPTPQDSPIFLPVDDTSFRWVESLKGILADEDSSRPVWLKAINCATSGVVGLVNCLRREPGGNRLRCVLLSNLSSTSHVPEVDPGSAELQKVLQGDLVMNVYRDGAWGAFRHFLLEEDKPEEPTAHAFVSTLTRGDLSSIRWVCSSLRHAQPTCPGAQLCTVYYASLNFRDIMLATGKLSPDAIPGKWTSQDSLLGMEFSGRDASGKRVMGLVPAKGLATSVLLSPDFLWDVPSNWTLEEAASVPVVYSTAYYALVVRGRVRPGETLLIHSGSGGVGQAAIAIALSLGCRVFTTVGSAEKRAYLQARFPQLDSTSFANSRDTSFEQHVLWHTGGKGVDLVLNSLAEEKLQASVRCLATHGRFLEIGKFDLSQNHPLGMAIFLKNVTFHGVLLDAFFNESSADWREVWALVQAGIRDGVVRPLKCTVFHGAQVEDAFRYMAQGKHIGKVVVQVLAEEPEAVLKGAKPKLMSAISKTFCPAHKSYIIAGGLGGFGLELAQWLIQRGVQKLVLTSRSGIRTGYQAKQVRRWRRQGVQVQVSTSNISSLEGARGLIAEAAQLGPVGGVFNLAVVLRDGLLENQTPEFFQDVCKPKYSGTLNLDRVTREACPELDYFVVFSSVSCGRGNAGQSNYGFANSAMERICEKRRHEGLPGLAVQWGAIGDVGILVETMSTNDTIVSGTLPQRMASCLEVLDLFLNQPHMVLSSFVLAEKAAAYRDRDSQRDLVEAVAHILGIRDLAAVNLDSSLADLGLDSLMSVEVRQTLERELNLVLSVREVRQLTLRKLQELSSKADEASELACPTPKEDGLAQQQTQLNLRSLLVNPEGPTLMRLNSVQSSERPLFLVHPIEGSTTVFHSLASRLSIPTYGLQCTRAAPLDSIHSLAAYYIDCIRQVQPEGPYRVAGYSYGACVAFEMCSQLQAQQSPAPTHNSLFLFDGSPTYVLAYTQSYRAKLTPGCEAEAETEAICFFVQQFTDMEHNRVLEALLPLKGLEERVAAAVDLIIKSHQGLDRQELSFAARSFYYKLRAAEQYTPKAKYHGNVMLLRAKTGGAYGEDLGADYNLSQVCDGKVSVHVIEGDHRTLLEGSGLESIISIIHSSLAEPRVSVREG

O=P(Oc1ccccc1)(Oc1ccccc1)Oc1ccccc1
inactive: [4] | [5] | [6] | [10] | [11] | [12] | [13] | [15] | [16] | [17]
active: [1] 12.4 µM | [2] 7.54 µM | [3] 11.9 µM | [7] 2.92 µM | [8] 3.68 µM | [9] 1.85 µM | [14] 1.37 µM

CC(C)(C)N(NC(=O)c1ccc(Cl)cc1)C(=O)c1ccccc1
active: [3] 70.1 µM
inactive: [1] | [2] | [5] | [18] | [6]

CCOP(=S)(OCC)SCSCC
active: [3] 32.6 µM
inactive: [1] | [2] | [4] | [18] | [6] | [15] | [16]

CCCCOCC1CO1 (stereo not given)
inactive: [1] | [2] | [4] | [5] | [6]

CCCCCCCc1ccc(O)cc1
inactive: [1] | [2] | [4] | [5] | [18] | [6] | [15] | [16]
active: [4] 50 µM | [5] 50 µM

c1ccc2c(c1)Nc1ccccc1S2
active: [8] 6.86 µM and 2.55 µM | [9] 20.4 µM and 25 µM and 18.1 µM | [19] 9.58 µM and 17.3 µM and 12 µM | [14] 2.23 µM and 2.16 µM and 12.2 µM | [16] 50 µM
inactive: [1] | [2] | [4] | [5] | [18] | [6] | [8] | [13] | [15]

ClC1=C(Cl)C2(Cl)C3C(Cl)C(Cl)CC3C1(Cl)C2(Cl)Cl (stereo not given)
inactive: [1] | [2] | [3] | [6] | [15] | [16] | [17]

O=NN1CCCC1
inactive: [1] | [2] | [3] | [4] | [18] | [6]

CCCCC(CC)COC(=O)c1c(Br)c(Br)c(Br)c(Br)c1C(=O)OCC(CC)CCCC (stereo not given)
inactive: [1] | [2] | [3] | [4] | [5] | [18] | [6]
